High-throughput results as filed in PubChem.
Hits are enriched below; roughly 2.4% of the tested compounds scored in any of these assays.
D2 ag-1: agonists of human D2 dopamine receptor | HEK293 T-REx D2 cells, calcium flux agonist mode | activation, % at 2 µM | hit rate 0.53% among 340,000;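 active means activation over 3 SD above normal in the single-dose calcium agonist read, cut at about 30% in these data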; further: 0% is about no effect
Target sequence (P14416 whole entry, looked up): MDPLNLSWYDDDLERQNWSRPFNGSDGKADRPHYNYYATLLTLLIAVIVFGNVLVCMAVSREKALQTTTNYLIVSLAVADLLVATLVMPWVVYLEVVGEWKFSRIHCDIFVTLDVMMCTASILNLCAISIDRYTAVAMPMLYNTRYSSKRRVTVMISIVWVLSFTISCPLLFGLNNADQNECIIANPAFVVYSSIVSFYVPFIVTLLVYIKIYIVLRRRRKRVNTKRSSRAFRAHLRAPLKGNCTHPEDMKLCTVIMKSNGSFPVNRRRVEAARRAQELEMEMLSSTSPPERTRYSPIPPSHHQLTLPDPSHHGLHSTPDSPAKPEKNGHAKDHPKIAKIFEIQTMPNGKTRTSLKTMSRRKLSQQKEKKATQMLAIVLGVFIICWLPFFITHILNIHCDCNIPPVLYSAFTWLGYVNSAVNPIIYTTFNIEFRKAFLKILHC
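Agonism is scored from calcium flux in a force-coupled, inducible HEK293 cell line expressing D2, read kinetically for 180 s after compound addition against dopamine controls.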
D2 PAM-1: positively modulates the human D2 dopamine receptor allosterically. potentiation, % at 10 µM. hit rate 0.34% among 340,000. HEK293 T-REx D2, calcium flux, EC20 dopamine potentiation;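 active means potentiation over 3 SD above the plate norm, cut at about 30% in these data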; further: 0% is about no effect
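Using a no-wash calcium dye in inducible, force-coupled HEK293 Trex cells expressing D2, we tracked fluorescence each second for 180 s after compound, then for 180 s after EC20 dopamine to detect augmented signalling.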
D2 ag-2: agonists of human D2 dopamine receptor (beta-arrestin). P14416. DiscoveRx PathHunter D2 beta-arrestin, luminescence, 90 min; 100% = 57 uM dopamine signal. activation, % (concentration not given with the values). hit rate 0.084% among 360,000. AID 624465; in the data active means activation above about 40%; inconclusive means between about 15% and that limit
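DiscoveRx PathHunter D2 beta-arrestin cells (2,100/well) attached overnight, then compound-stimulated 90 min at 37 C in HBSS/10 mM HEPES/0.1% Tween-20 buffer; beta-galactosidase complementation read by luminescence after 1 h at ambient temperature. Dopamine 57 uM final (EC100) as control.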
D2 antag: D2 dopamine receptor (human) antagonism; HEK293 TREx D2 cells, calcium flux, dopamine EC80; hit rate 2% among 340,000; AID 485344; inhibition, % at 10 µM; P14416; in the data active means inhibition above about 30%; inactive means below that, where a call was filed; further: 0% is about no effect
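Overnight-induced (tetracycline, 30 C) HEK293 T-REx cells carrying force-coupled D2 receive a no-wash calcium dye, then compound, then EC80 dopamine at 180 s; signals are read kinetically throughout.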
D2 PAM-2: human D2 receptor positive allosteric modulation; potentiation, % (no concentration beside the values); hit rate 0.23% among 360,000; AID 624464; P14416; DiscoveRx D2 beta-arrestin cells, luminescence, 90 min; 100% = 57 uM dopamine signal; in the data active means potentiation above about 50%; inconclusive means mostly about 30% to 49%
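PathHunter beta-arrestin assay in DiscoveRx D2 cells. Compounds were added with an EC20 of dopamine (50 nM final) for 90 min at 37 deg C. Luminescence was read 1 h after detection reagent, with 57 uM dopamine as the EC100 control.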
Active calls of the source: *.

`Cn1cc(S(=O)(=O)N2CCOCC2)cc1C(=O)Nc1ccc(Cl)c(C(F)(F)F)c1` gave D2 ag-1 1 and D2 PAM-1 6.
O=C(CSc1nc(O)c(Cc2ccccc2)c(=O)[nH]1)N1CCOCC1 was read as D2 ag-1 14, D2 PAM-1 -7, D2 ag-2 -4, D2 antag 1 and D2 PAM-2 -1.
For Cn1ncc2c(NCc3ccc(Cl)cc3)ncnc21 the results were D2 ag-1 0 and D2 PAM-1 12.
Screening C=CCN(CC=C)Cc1c(C)[nH]c2c(C)c(C)ccc2c1=O returned D2 ag-1 0, D2 PAM-1 31*, D2 ag-2 -4, D2 antag 6 and D2 PAM-2 -6.
Screening CC1CCCN(c2nc3c(c(=O)n(C)c(=O)n3C)n2CCSc2nc3ccccc3o2)C1 (stereo unspecified) returned D2 ag-1 -1, D2 PAM-1 30*, D2 ag-2 -2, D2 antag -11 and D2 PAM-2 -5.
Screening Cc1ccc(C)c(CN2CCCNC2=O)c1 returned D2 ag-1 2, D2 PAM-1 7, D2 ag-2 -3, D2 antag 31* and D2 PAM-2 -8.
For Cc1ccc(N=Nc2c(=O)[nH]n3c(=O)cc(C)[nH]c23)cc1 the results were D2 ag-1 1, D2 PAM-1 38*, D2 ag-2 -8, D2 antag 14 and D2 PAM-2 -20.
`Fc1cccc(Cc2noc(CN3CCC(c4ccncc4)CC3)n2)c1` gave D2 ag-1 0, D2 PAM-1 0, D2 ag-2 8, D2 antag 53* and D2 PAM-2 -7.
CC(CCc1ccccc1)NC(=O)c1ccccc1C(=O)O (stereo unspecified) was read as D2 ag-1 30*, D2 PAM-1 -9, D2 ag-2 1, D2 antag -5 and D2 PAM-2 -7.
For CC(C)Cn1c(SCc2nc3ccccc3c(=O)[nH]2)nc2ccccc2c1=O the results were D2 ag-1 0, D2 PAM-1 36*, D2 ag-2 -3, D2 antag -5 and D2 PAM-2 4.
For N/C(=N\OC(=O)c1ccc(F)cc1)c1ccccc1 the results were D2 ag-1 -1, D2 PAM-1 -9, D2 ag-2 inconclusive, D2 antag 5 and D2 PAM-2 72*.
COc1ccc(NC(=O)CSc2ccc(-c3ccccn3)nn2)cc1OC was read as D2 ag-1 1, D2 PAM-1 1, D2 ag-2 54*, D2 antag -13 and D2 PAM-2 inconclusive.
Screening CCS(=O)(=O)Nc1cccc(C2=NN(S(=O)(=O)c3ccc(F)cc3)C(c3cccs3)C2)c1 (stereo unspecified) returned D2 ag-1 4, D2 PAM-1 -1, D2 ag-2 -2, D2 antag 4 and D2 PAM-2 -6.
COC(=O)CC(NS(=O)(=O)c1cccs1)c1cccc2ccccc12 (stereo unspecified) was read as D2 ag-1 0, D2 PAM-1 2, D2 ag-2 -2, D2 antag 46* and D2 PAM-2 -3.
`Nc1c(C(=O)CSc2n[nH]c(-c3ccccc3Br)n2)c(=O)[nH]c(=O)n1C1CC1` gave D2 ag-1 0, D2 PAM-1 -6, D2 ag-2 -4, D2 antag -11 and D2 PAM-2 -7.
`CC(C)c1nc2ccc(NC(=O)C34CC5CC(CC(C5)C3)C4)cc2[nH]1` gave D2 ag-1 0, D2 PAM-1 22, D2 ag-2 -2, D2 antag 33* and D2 PAM-2 -17.
Cc1cc(Cl)ccc1OCC(=O)NNC(=O)CCOc1ccccc1 was read as D2 ag-1 -1, D2 PAM-1 4, D2 ag-2 -1, D2 antag 31* and D2 PAM-2 -3.
For O=C(Nc1ccc(S(=O)(=O)N2CCCCC2)cc1)c1ccc(CN2CCOCC2)cc1 the results were D2 PAM-1 42*, D2 ag-2 2 and D2 PAM-2 -9.
For COc1ccccc1CNCC(O)Cn1c2ccccc2c2ccccc21 (stereo unspecified) the results were D2 ag-1 3, D2 PAM-1 5, D2 ag-2 1, D2 antag 42* and D2 PAM-2 -2.
Screening COc1ccccc1N1CCN(C(=S)Nc2ccccc2)CC1 returned D2 ag-1 0, D2 PAM-1 -5, D2 ag-2 5, D2 antag 47* and D2 PAM-2 -12.
`CC1=Nc2cc(C(=O)NCCc3ccc(Cl)cc3)ccc2Sc2c(C)ccc(C)c21` gave D2 ag-1 1.
COc1ccc(S(=O)(=O)N2CCC(C(=O)NCCN3CCOCC3)CC2)cc1OC was read as D2 ag-1 0, D2 PAM-1 -4, D2 ag-2 -8, D2 antag -9 and D2 PAM-2 -6.
Screening Cc1cccc(NC(=O)Cn2nc(C)c3nn(-c4ccc(Cl)cc4)c(C)c3c2=O)c1C returned D2 ag-1 0 and D2 PAM-1 9.
Cc1ccc(CNC(=O)CCC(=O)n2ncc3cc(C)ccc32)cc1 was read as D2 ag-1 0, D2 PAM-1 2, D2 ag-2 -5, D2 antag 47* and D2 PAM-2 -2.
For C=CCn1c(SCC(=O)c2cccs2)nc2sc(C)c(C)c2c1=O the results were D2 ag-2 -1 and D2 PAM-2 19.
For Cc1c(/C(Cc2ccccc2)=N/O)c2ccccc2n1C the results were D2 ag-1 4, D2 PAM-1 -2, D2 ag-2 -3, D2 antag 37* and D2 PAM-2 0.
Screening O=C(C1COc2ccccc2O1)N1CCN(c2ccccc2)CC1 (stereo unspecified) returned D2 ag-1 0, D2 PAM-1 -4, D2 ag-2 -1, D2 antag 41* and D2 PAM-2 -13.
For CC(C)N1CCN(Cc2cccs2)CC1CCO (stereo unspecified) the results were D2 ag-2 0 and D2 PAM-2 -2.
`Cc1cc(C)c(NC(=O)CSc2nc3ccccc3nc2N2CCCCC2)c(C)c1` gave D2 ag-1 0 and D2 PAM-1 -1.
CCSc1nnc(NC(=O)c2csc3c2CCCC3)s1 was read as D2 ag-1 0, D2 PAM-1 -5, D2 ag-2 -2, D2 antag 40* and D2 PAM-2 -10.
CC(C)(CNC(=O)c1ccc(-c2ccccc2Cl)o1)N1CCOCC1 was read as D2 ag-1 -1, D2 PAM-1 -5, D2 ag-2 -4, D2 antag 40* and D2 PAM-2 -20.
`O=C(CCCn1c(=O)c2ccccc2n(CC(=O)Nc2cccc(Cl)c2)c1=O)NCc1ccc2c(c1)OCO2` gave D2 PAM-1 -2.
